According to PubChem BioAssay AID1159580 (chemical genetic matrix, 2015):
Values joined by “and” are separate entries in the source; they are usually repeats but may differ in a detail not shown here. Equal entries are not always repeated. In all, about 5,500 compounds went through this assay and about 2,000 (36%) were called active. Inconclusive results (about 18%) are left out. No stated cut-off is given here; in the data, active means normalized growth mostly below about 0.91 (no sharp cut-off); inconclusive means no clear call, values can overlap the other calls; inactive means mostly above about 0.92. The list shows a part of the results.

Experiment: chemical genetic growth profiling, strain panel (AID 1159580);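 further: tested at 20 µM; growth read once vehicle control cultures reached saturation at 30 °C; 1 = growth at the plate median or of vehicle wells; lower values mean less growth of the strain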
Details: growth OD
[1] = S. cerevisiae deletion strains, locus YBR021W, strain FUR4, hits give low values
[2] = S. cerevisiae deletion strains, locus YBR229C, strain ROT2, hits give low values
[3] = S. cerevisiae deletion strains, locus YCL029C, strain bik1, hits give low values
[4] = S. cerevisiae deletion strains, locus YDL035C, strain GPR1, hits give low values
[5] = S. cerevisiae deletion strains, locus YDL074C, strain BRE1, hits give low values
[6] = S. cerevisiae deletion strains, locus YDL101C, strain DUN1, hits give low values
[7] = S. cerevisiae deletion strains, locus YDL185W, strain tfp1, hits give low values
[8] = S. cerevisiae deletion strains, locus YDL192W, strain arf1, hits give low values
[9] = S. cerevisiae deletion strains, locus YDR101C, strain arx1, hits give low values
[10] = S. cerevisiae deletion strains, locus YDR150W, strain NUM1, hits give low values
[11] = S. cerevisiae deletion strains, locus YDR162C, strain NBP2, hits give low values
[12] = S. cerevisiae deletion strains, locus YDR318W, strain mcm21, hits give low values
[13] = S. cerevisiae deletion strains, locus YDR388W, hits give low values
[14] = S. cerevisiae deletion strains, locus YDR502C, strain sam2, hits give low values
[15] = S. cerevisiae deletion strains, locus YEL061C, strain CIN8, hits give low values
[16] = S. cerevisiae deletion strains, locus YER110C, hits give low values
[17] = S. cerevisiae deletion strains, locus YER155C, strain BEM2, hits give low values
[18] = S. cerevisiae deletion strains, locus YER167W, strain BCK2, hits give low values
[19] = S. cerevisiae deletion strains, locus YGL078C, strain dbp3, hits give low values
[20] = S. cerevisiae deletion strains, locus YGL086W, strain mad1, hits give low values
[21] = S. cerevisiae deletion strains, locus YGL248W, strain PDE1, hits give low values
[22] = S. cerevisiae deletion strains, locus YGR135W, strain pre9, hits give low values
[23] = S. cerevisiae deletion strains, locus YGR252W, strain gcn5, hits give low values
[24] = S. cerevisiae deletion strains, locus YHR030C, strain SLT2, hits give low values
[25] = S. cerevisiae deletion strains, locus YHR079C, strain IRE1 (second series), hits give low values
[26] = S. cerevisiae deletion strains, locus YHR094C, strain hxt1, hits give low values
[27] = S. cerevisiae deletion strains, locus YHR129C, strain ARP1, hits give low values
[28] = S. cerevisiae deletion strains, locus YHR200W, strain rpn10, hits give low values
[29] = S. cerevisiae deletion strains, locus YIL066C, strain RNR3, hits give low values
[30] = S. cerevisiae deletion strains, locus YIL073C, strain SPO22, hits give low values
[31] = S. cerevisiae deletion strains, locus YIL125W, strain kgd1, hits give low values
[32] = S. cerevisiae deletion strains, locus YIR030C, strain dcg1, hits give low values
[33] = S. cerevisiae deletion strains, locus YJL095W, strain BCK1, hits give low values
[34] = S. cerevisiae deletion strains, locus YJL134W, strain LCB3, hits give low values
[35] = S. cerevisiae deletion strains, locus YJL168C, strain set2, hits give low values
[36] = S. cerevisiae deletion strains, locus YJL187C, strain SWE1 (second series), hits give low values
[37] = S. cerevisiae deletion strains, locus YJR043C, strain POL32, hits give low values
[38] = S. cerevisiae deletion strains, locus YKL009W, strain mrt4, hits give low values
[39] = S. cerevisiae deletion strains, locus YKL068W, hits give low values
[40] = S. cerevisiae deletion strains, locus YKL085W, strain MDH1 (second series), hits give low values
[41] = S. cerevisiae deletion strains, locus YKL085W, strain MDH1, hits give low values
[42] = S. cerevisiae deletion strains, locus YKR001C, strain vps1, hits give low values
[43] = S. cerevisiae deletion strains, locus YLR039C, strain RIC1, hits give low values
[44] = S. cerevisiae deletion strains, locus YLR058C, strain SHM2, hits give low values
[45] = S. cerevisiae deletion strains, locus YLR102C, strain apc9, hits give low values
[46] = S. cerevisiae deletion strains, locus YLR262C, strain YPT6, hits give low values
[47] = S. cerevisiae deletion strains, locus YLR268W, strain sec22, hits give low values
[48] = S. cerevisiae deletion strains, locus YLR330W, strain CHS5, hits give low values
[49] = S. cerevisiae deletion strains, locus YLR342W, strain FKS1 (second series), hits give low values
[50] = S. cerevisiae deletion strains, locus YLR371W, strain rom2, hits give low values
[51] = S. cerevisiae deletion strains, locus YLR418C, strain cdc73, hits give low values
[52] = S. cerevisiae deletion strains, locus YML016C, strain PPZ1, hits give low values
[53] = S. cerevisiae deletion strains, locus YML032C, strain rad52, hits give low values
[54] = S. cerevisiae deletion strains, locus YML124C, strain tub3, hits give low values
[55] = S. cerevisiae deletion strains, locus YMR078C, strain ctf18, hits give low values
[56] = S. cerevisiae deletion strains, locus YMR223W, strain ubp8, hits give low values
[57] = S. cerevisiae deletion strains, locus YMR307W, strain GAS1, hits give low values
[58] = S. cerevisiae deletion strains, locus YNL067W, strain RPL9B, hits give low values
[59] = S. cerevisiae deletion strains, locus YNL128W, strain TEP1, hits give low values
[60] = S. cerevisiae deletion strains, locus YNL233W, strain BNI4, hits give low values
[61] = S. cerevisiae deletion strains, locus YNL250W, strain rad50, hits give low values
[62] = S. cerevisiae deletion strains, locus YNL271C, strain bni1, hits give low values
[63] = S. cerevisiae deletion strains, locus YNL298W, strain CLA4, hits give low values
[64] = S. cerevisiae deletion strains, locus YNL307C, strain MCK1, hits give low values
[65] = S. cerevisiae deletion strains, locus YNL322C, strain KRE1, hits give low values
[66] = S. cerevisiae deletion strains, locus YNR052C, strain pop2, hits give low values
[67] = S. cerevisiae deletion strains, locus YOL012C, strain htz1
[68] = S. cerevisiae deletion strains, locus YOL147C, strain pex11, hits give low values
[69] = S. cerevisiae deletion strains, locus YOR061W, strain CKA2, hits give low values
[70] = S. cerevisiae deletion strains, locus YOR069W, strain VPS5, hits give low values
[71] = S. cerevisiae deletion strains, locus YOR136W, strain idh2, hits give low values
[72] = S. cerevisiae deletion strains, locus YOR144C, strain elg1, hits give low values
[73] = S. cerevisiae deletion strains, locus YOR184W, strain ser1, hits give low values
[74] = S. cerevisiae deletion strains, locus YOR316C, strain cot1, hits give low values
[75] = S. cerevisiae deletion strains, locus YPL241C, strain CIN2, hits give low values
[76] = S. cerevisiae deletion strains, locus YPR119W, strain clb2, hits give low values
[77] = S. cerevisiae deletion strains, locus YPR141C, strain kar3, hits give low values
[78] = S. cerevisiae deletion strains, locus YPR163C, strain tif3, hits give low values
[79] = S. cerevisiae deletion strains, locus YPR167C, strain met16, hits give low values
[80] = S. cerevisiae deletion strains, strain wtn01, hits give low values
[81] = S. cerevisiae strains, strain wild type, hits give low values
[82] = S. cerevisiae deletion strains, locus YGR229C, strain SMI1, hits give low values
[83] = S. cerevisiae deletion strains, locus YNL153C, strain GIM3, hits give low values

Measured: normalized growth

COc1cc2c(cc1-c1cc3cc4ccoc4cc3oc1=O)OCO2
inactive: [2] 0.995 | [3] 0.965 | [4] 1.01 | [5] 1 | [6] 0.98 | [7] 0.97 | [8] 1.01 | [9] 0.981 | [10] 0.991 | [11] 0.977 | [12] 0.973 | [13] 0.965 | [14] 0.95 | [15] 1.01 | [16] 0.97 | [18] 1.02 | [19] 0.997 | [20] 1.01 | [21] 0.977 | S. cerevisiae deletion strains, locus YGR078C, strain PAC10, hits give low values 0.993 | [22] 0.993 | [23] 1.16 | [24] 0.984 and 1 | [25] 0.979 | S. cerevisiae deletion strains, locus YHR079C, strain IRE1, hits give low values 1.01 | [27] 1.01 | [28] 0.972 | [29] 0.973 | [30] 0.902 | [31] 0.984 | [32] 0.989 | [33] 0.979 and 1 | [34] 0.973 | [35] 1.01 | [36] 0.98 | [37] 1.01 | S. cerevisiae deletion strains, locus YJR066W, strain TOR1, hits give low values 0.942 | [39] 1.02 | [40] 1.05 | [41] 1.05 | [42] 1.01 | [43] 0.954 | [44] 0.973 | [45] 0.997 | S. cerevisiae deletion strains, locus YLR113W, strain HOG1, hits give low values 0.996 | [46] 1.19 | [47] 0.95 | [48] 0.983 | [49] 0.993 | [51] 0.915 | [52] 0.982 | [53] 0.983 | [54] 0.975 | [55] 0.984 | [56] 0.999 | [58] 0.968 | [59] 1.01 | S. cerevisiae deletion strains, locus YNL183C, strain NPR1, hits give low values 0.925 | [60] 1 | [61] 0.975 | [62] 0.991 | [63] 1 | [64] 0.944 | [66] 1.03 | [67] 1.22 | [68] 0.992 | [69] 0.971 | [70] 0.977 | [71] 0.987 | [72] 0.981 | [73] 0.907 | S. cerevisiae deletion strains, locus YOR231W, strain MKK1, hits give low values 1.07 | [75] 0.984 | S. cerevisiae deletion strains, locus YPL256C, strain CLN2, hits give low values 1.01 | [76] 0.966 | [77] 1.02 | [78] 0.969 | [79] 0.995 | [80] 0.972 | [81] 1.01
active: [1] 1.31 [resistant] | [17] 1.11 [resistant] | [26] 1.16 [resistant] | [38] 1.19 [resistant] | [50] 1.18 [resistant] | [57] 1.57 [resistant] | [65] 1.16 [resistant] | [74] 1.17 [resistant]

COc1cc2c(cc1/C=C/C(=O)c1cc(OC)c(OC)cc1OC)OCO2
inactive: [1] 1.14 | [2] 0.968 | [3] 1.02 | [4] 1 | [5] 1.05 | [6] 0.994 | S. cerevisiae deletion strains, locus YDL134C, strain PPH21, hits give low values 1.01 | [7] 1 | [8] 1.01 | [9] 0.998 | [10] 1.02 | [11] 0.974 | [12] 1.01 | [13] 1.02 | [14] 1.02 | [15] 1 | [16] 1.02 | [17] 1.02 | [18] 1.03 | [19] 0.997 | [20] 1.01 | [21] 0.996 | [22] 1.01 | [82] 1.01 | [23] 1.08 | [24] 1.02 | [25] 1 | [26] 1.01 | [27] 1.02 | [28] 1.02 | [29] 1.01 | [30] 1.06 | [31] 1.03 | [32] 1.01 | [33] 1 | [34] 1.01 | [35] 1.01 | [36] 1 | [37] 1.02 | [38] 1.02 | [39] 1 | [40] 1 | [41] 1 | S. cerevisiae deletion strains, locus YKL190W, strain CNB1, hits give low values 0.994 | [42] 1.02 | [43] 0.994 | [44] 0.998 | [45] 1.02 | [46] 1.01 | [47] 1.02 | [48] 1.02 | [49] 1.06 | [50] 1.02 | [51] 1.04 | [52] 1.01 | [53] 1.02 | [54] 0.995 | [55] 1.03 | [56] 1.01 | S. cerevisiae deletion strains, locus YMR263W, strain SAP30, hits give low values 1 | [57] 1.21 | [58] 0.998 | [59] 0.996 | [83] 0.983 | [60] 1.02 | [61] 1.01 | [62] 1.01 | [63] 1.02 | [64] 1.03 | [65] 1.01 | [66] 1.01 | S. cerevisiae deletion strains, locus YOL006C, strain TOP1, hits give low values 1.27 | [67] 1.18 | [68] 1.01 | [69] 0.975 | [70] 1.01 | [71] 1.02 | [72] 1 | [73] 0.993 | [74] 1.04 | S. cerevisiae deletion strains, locus YPL055C, strain LGE1, hits give low values 1.05 | [76] 1.01 | [77] 1.01 | [78] 1.01 | [79] 1.01 | [80] 1.01 | [81] 1.01

CCCCN1CCC(COC(=O)c2cc(Cl)c(N)c3c2OCCO3)CC1
inactive: S. cerevisiae deletion strains, locus YAL013W, strain DEP1, hits give low values 0.976 | S. cerevisiae deletion strains, locus YAL040C, strain CLN3, hits give low values 0.973 | S. cerevisiae deletion strains, locus YCL061C, strain MRC1 (second series), hits give low values 0.987 | [10] 0.997 | S. cerevisiae deletion strains, locus YDR363W, strain ESC2, hits give low values 0.968 | S. cerevisiae deletion strains, locus YER002W, strain NOP16, hits give low values 0.987 | [82] 0.966 | [57] 0.989 | [59] 0.991 | [83] 0.996 | S. cerevisiae deletion strains, locus YNL175C, strain NOP13, hits give low values 1 | S. cerevisiae deletion strains, locus YNL197C, strain WHI3, hits give low values 0.991 | S. cerevisiae deletion strains, locus YNL224C, strain SQS1, hits give low values 1.01 | [65] 0.982 | S. cerevisiae deletion strains, locus YOR083W, strain WHI5 (second series), hits give low values 0.989 | [75] 0.993
